{
  "source": "PubChem BioAssay (NCATS)",
  "note": "Results filed as inconclusive are left out. Values without a mark were called inactive. Calls of active or inactive are those of the source. Calls come from the whole dose curve; as a rule, active = well fitted inhibition curve with a large enough effect; inconclusive = small, poorly fitted or top-dose-only effect; inactive = flat fitted curve, though single readings scatter. % is set by controls: 0 for no effect and ±100 for the full control effect.",
  "data": [
    {"target": "Calcium and integrin-binding protein 1 (Homo sapiens) (UniProt Q99828)", "sequence (Q99828 whole entry, looked up)": "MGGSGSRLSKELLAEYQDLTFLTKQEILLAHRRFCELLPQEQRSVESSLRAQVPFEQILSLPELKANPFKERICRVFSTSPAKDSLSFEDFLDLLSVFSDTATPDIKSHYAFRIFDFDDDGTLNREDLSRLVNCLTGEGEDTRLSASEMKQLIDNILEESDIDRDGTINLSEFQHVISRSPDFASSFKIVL", "assay": "Primary qHTS for Identification of Calcium Integrin Binding Protein 1 (CIB1) Competitor (AID 1508620); note: top concentration of the series differs between compounds", "settings": "CIB1-GST / FITC-alphaIIb peptide fluorescence polarization; series mostly up to 114 µM; activity change, negative = inhibition: at the top concentration", "procedure,_shortened": "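Fluorescence polarization competition: GST-tagged CIB1 (1 uM final) preincubated with compound 15 min at room temperature, then FITC-labelled alphaIIb peptide (100 nM final) added. After 15 min at room temperature, polarization read at Ex 480/Em 540.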", "values": [
      {"smiles": "O=S(=O)(c1ccc2c(c1)OCCO2)N1CCN(S(=O)(=O)c2ccc3nc(Cl)c(Cl)nc3c2)CC1", "activity change, negative = inhibition": "-7.19%"},
      {"smiles": "S=C(NCCCN(Cc1ccc(Cl)c(Cl)c1)c1ccc(Br)cn1)NCCc1cnc[nH]1", "activity change, negative = inhibition": "0.0503%"},
      {"smiles": "Cc1cnc(-c2ccccc2C(F)F)nc1NCC1CN(c2cnccn2)C1", "activity change, negative = inhibition": "0.273%"},
      {"smiles": "O=S1(=O)N=C(Oc2ccccc2-c2ccccc2)c2ccccc21", "activity change, negative = inhibition": "-18.4%"},
      {"smiles": "CN(Cc1ccco1)c1ncnc2ccc(-c3ccc4c(ccn4C)c3)cc12", "activity change, negative = inhibition": "-3.65%"},
      {"smiles": "N#CN1CCC(NS(=O)(=O)c2cccc(F)c2)C1", "note": "(configuration not stated)", "activity change, negative = inhibition": "0.0415%"},
      {"smiles": "N#Cc1c(-c2ccccc2C(F)(F)F)nc2ccccc2c1NCc1ccc(-c2cccnc2)cc1", "activity change, negative = inhibition": "18.7%"},
      {"smiles": "Cc1cc(N[S+](=O)([O-])c2ccc(NC(=O)Cc3ccc4c(c3)OCCO4)cc2)no1", "activity change, negative = inhibition": "-13.6%"},
      {"smiles": "Cc1ccc(OCCn2c(CCNC(=O)Cc3ccccc3F)nc3ccccc32)cc1", "activity change, negative = inhibition": "31.8%"},
      {"smiles": "COc1ccccc1C1=Nn2c(nnc2-c2ccccc2OC)SC1", "activity change, negative = inhibition": "5.28%"},
      {"smiles": "Cc1ccccc1-c1nc(NCc2ccc(-c3cccnc3)cc2)c2ccccc2n1", "activity change, negative = inhibition": "0.443%"},
      {"smiles": "O=C1CCc2cc(S(=O)(=O)Nc3ccc(Cl)c(Cl)c3)c(F)cc2N1", "Potency": "inactive"},
      {"smiles": "COc1cc(O)c(C(CC(=O)N2CCCC(C(=O)N3CCCCC3)C2)c2ccc3c(c2)OCO3)c(OC)c1", "note": "(configuration not stated)", "activity change, negative = inhibition": "-6.14% [at 228 µM]"},
      {"smiles": "Cc1csc(CNc2ncnc3ccc(-c4ccco4)cc23)c1", "activity change, negative = inhibition": "2.36%"},
      {"smiles": "Cc1cc(C)nc(NC(=S)N2CCN(c3nccc4ccccc34)CC2)c1", "activity change, negative = inhibition": "-7.65%"},
      {"smiles": "COc1ccc(-c2nnc3n2N=C(c2ccccc2OC)CS3)cc1", "activity change, negative = inhibition": "-2.62%"},
      {"smiles": "NC(=O)C1CCN(c2nc(-c3ccc4ccccc4c3)cs2)CC1", "activity change, negative = inhibition": "-3.42%"}
    ]}
  ]
}
